# Experimental data as given in PubChem BioAssay AID431 (Sanford-Burnham Center for Chemical Genomics, 2006).
# About 1,100 (1.7%) of roughly 63,000 compounds were called active.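 Rule for the calls: active = compounds whose percent cytotoxicity in the single-dose primary screen, scaled between solvent and toxic-drug controls, exceeds 50; inactive = the rest.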 The entries come from a sample that favours actives as a whole. Measured potencies and affinities stand elsewhere.
# Test: cytotoxicity in KRAS-transformed pancreatic duct cells, primary screen, cell-based, fluorescence, HTS (AID 431);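 note: 0% = DMSO solvent wells and 100% = doxorubicin-treated wells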
# Settings: HPDE-C7K KRASV12 cells, Alamar Blue viability, 48 h; at 10 µM; stronger effect = higher value
row,Structure (SMILES),cytotoxicity
1,O=C(Nc1ncc(Br)s1)C1CCCN1S(=O)(=O)c1cccc2cccnc12 (configuration not stated),-12.6% (inactive)
2,COc1ccc(-n2c(N)c(C(=O)NCc3ccco3)c3nc4ccccc4nc32)c(OC)c1,5.2% (inactive)
3,CC(C)(C)NC(=O)NC(=O)COC(=O)COc1ccc2c(c1)CCC2,-4.8% (inactive)
4,C=CCn1c(NC(=O)c2ccccc2)c(C#N)c2nc3ccccc3nc21,65.2% (active)
5,CCSc1ncnc2c(C#N)c3n(c12)CCCCC3,-17% (inactive)
6,O=C(Nc1nnc(-c2cccs2)o1)c1cccc(C(F)(F)F)c1,77.3% (active)
7,CC(C)(C)OC(=O)N1CCC[C@@H]1C(=O)N1CCC(C(=O)O)CC1,8.3% (inactive)
8,CCCc1ccc(Oc2cn[nH]c2-c2ccc(O)cc2O)cc1,29.1% (inactive)
9,COc1cc(C2C(C(=O)c3cccs3)=C(O)C(=O)N2c2cc(C)on2)ccc1O (configuration not stated),14.5% (inactive)
10,COc1cc(C2C(C(=O)OC(C)C)=C(C)Nc3ncnn32)cc(OC)c1OC (configuration not stated),3.4% (inactive)
11,Cc1ccc(OCCn2c(C)c(/C=N/n3cnnc3)c3ccccc32)cc1,41.7% (inactive)
12,CN(C)S(=O)(=O)c1ccc(C(=O)Nc2ccc(Cl)cc2)cc1,1.5% (inactive)
13,Cc1cccc2cc(CN(CCCO)C(=O)Nc3ccccc3Cl)c(=O)[nH]c12,-2.4% (inactive)
14,CCOC(=O)c1c(-c2cccs2)csc1NC(=O)CN1CC(C)OC(C)C1 (configuration not stated),60.6% (active)
15,O=C(NCCCN1CCOCC1)c1ccc(CS(=O)(=O)c2cccc(C(F)(F)F)c2)o1,-4.8% (inactive)
16,COc1ccccc1C(=O)N1CCN(c2cccc(C(F)(F)F)c2)CC1,62.5% (active)
17,Cc1cccc(Nc2nc(-c3ccccn3)cs2)n1,10.2% (inactive)
18,O=C(CSc1nnc(-c2cc3ccccc3cc2O)n1Cc1ccco1)c1ccc(F)cc1,13.1% (inactive)
19,Cc1nc(N)sc1-c1csc(Nc2ccccn2)n1,-9.8% (inactive)
20,O=C(O)COc1ccc2nsnc2c1Cl,-27.6% (inactive)
21,CC(C)(C)OC(=O)NCCc1nnc(SCC(=O)c2ccc(Cl)cc2)o1,3.8% (inactive)
22,N#C/C(=C(/O)CN1CCOCC1)c1nc2ccccc2s1,3% (inactive)
23,COCCn1nnnc1SCC(=O)N1CCCCC1,-12.2% (inactive)
24,COCCNC(=O)c1c(N)n(CCCn2ccnc2)c2nc3ccccc3nc12,6.1% (inactive)
25,CC1=C(C(=O)OC(C)C)C(c2ccccn2)n2ncnc2N1 (configuration not stated),5.9% (inactive)
26,CC(C)n1c(C(=O)OCC(=O)NCc2ccc3c(c2)OCO3)cc2sccc21,22.7% (inactive)

row,Structure (SMILES),cytotoxicity
1,CCOC(=O)C1=C(c2ccccc2)NC(SCC(=O)Nc2ccccc2C)=C(C#N)C1c1ccco1 (configuration not stated),39% (inactive)
2,O=C(CCN1CCCC1)Nc1cccc(Br)c1,3.2% (inactive)
3,COc1ccc(-c2oc3ncn4nc(Cc5ccccc5)nc4c3c2-c2ccc(OC)cc2)cc1,57% (active)
4,Cc1cc(C)nc(Nc2n[nH]c(COc3ccc(Cl)cc3)n2)n1,1.1% (inactive)
5,CC(=O)Oc1c(S(=O)(=O)c2ccc(C)cc2)c(C)nn1-c1ccccc1,-4.8% (inactive)
6,CCCc1nnc(NC(=O)c2c(O)c3cccc4c3n(c2=O)CCC4)s1,7.3% (inactive)
7,CC1(C)Cc2c(sc3nc(SCC(=O)NCc4ccco4)n(-c4ccccc4)c(=O)c23)CS1,-9.9% (inactive)
8,COc1ccc(C2=CC(c3ccc(OC)c(OC)c3)n3nnnc3N2)c(OC)c1 (configuration not stated),4% (inactive)
9,CCCCCC/C(=N/O)c1ccccn1,51.6% (active)
10,CCCc1nnc(NC(=O)c2cccc(OC)c2)s1,-25.2% (inactive)
11,COc1ccc(OC)c(Nc2nc(-c3ccc(O)c(O)c3)cs2)c1,59.5% (active)
12,Cc1ccc(-c2c(C)c(-c3ccc(F)cc3)nc(N)c2C#N)o1,19.3% (inactive)
13,COCCCNC(=O)CCn1c(=O)c2ccccc2n(CC(=O)Nc2ccccc2C)c1=O,1.7% (inactive)
14,Cc1ccc(CCN2CC(C(=O)NCCCN3CCOCC3)CC2=O)cc1 (configuration not stated),2% (inactive)
15,O=C1NCCCC2c3c(cc(Br)c(O)c3Br)OC12N1CCOCC1 (configuration not stated),-3.5% (inactive)
16,Oc1ccc2ccccc2c1/C=N/n1cnnc1,18.6% (inactive)
17,Cc1nn(-c2ccccc2)c(C)c1C(=O)OC/C(O)=C(\C#N)c1nc2ccccc2[nH]1,13% (inactive)
18,Cc1ccc(S(=O)(=O)Nc2ccc3nc(N)sc3c2)cc1,4.4% (inactive)
19,O=S(=O)(Nc1ccc2c(c1)OCCO2)c1ccc2oc3ccccc3c2c1,73% (active)
20,CSC1=C(C#N)C(C)C2=C(CC(C)(C)CC2=O)N1 (configuration not stated),-15.4% (inactive)
21,COc1cccc(C2CC(=O)Nc3cc4c(cc32)OCCO4)c1OC(C)C (configuration not stated),34.4% (inactive)
22,COc1ccccc1OCc1ccc(C(=O)n2nc(C)c(Cl)c2C)o1,-1.6% (inactive)
23,Cc1c(NC(=O)Nc2ccc(Cl)c(Cl)c2)c(=O)n(-c2ccccc2)n1C,70.7% (active)
24,CCc1c(C)nc2cc(-c3ccc(OC)c(OC)c3)nn2c1N1CCCC1,19.1% (inactive)
25,CC(O)C(O)C(O)C(O)C1NCCS1 (configuration not stated),5.8% (inactive)
26,O=C(c1ccc(Cn2cc(Br)cn2)cc1)N1CCN(c2ccccc2)CC1,54.2% (active)
